Shown are actives, neighbours in structure and some others; about 0.4% of the full set was active somewhere.
AID inhibitor = Primary qHTS assay for inhibitors of Activation Induced Cytidine Deaminase (AID): AID signal; Single-stranded DNA cytosine deaminase (Homo sapiens), Q9GZX7; AID deamination FRET fluorescence, UDG-coupled, 4 h; Potency, µM (titrated, usually from 115 µM), usual class: inhibitors; 0.32% of 91,000 active; note: nearly all actives have a fitted effect of over 25% in size
Target sequence (Q9GZX7 whole entry, looked up): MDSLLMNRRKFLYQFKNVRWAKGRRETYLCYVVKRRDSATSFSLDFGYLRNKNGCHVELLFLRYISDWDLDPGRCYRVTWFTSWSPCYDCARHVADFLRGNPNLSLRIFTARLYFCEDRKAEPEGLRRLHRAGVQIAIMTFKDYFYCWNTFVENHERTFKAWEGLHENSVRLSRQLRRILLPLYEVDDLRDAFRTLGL
UDG counterscr = Primary qHTS assay for inhibitors of Activation Induced Cytidine Deaminase (AID): UDG Counterscreen signal | Uracil-DNA glycosylase | FRET deamination/UDG coupled assay, UDG read, 4 h | Potency, µM (doses to about 115 µM), inactives show at the top dose activity change, negative = inhibition, actives largely listed as inhibitors | 0.14% of 91,000 active; note: nearly all actives have a fitted effect of over 65% in size
An asterisk follows results filed as active; i = inactive; ? = inconclusive; ! = a repeat was not active; [ ] = remark or other dose. Calls come from the whole dose curve; as a rule, active = well fitted curve in the direction sought with a large enough effect; inconclusive = small, poorly fitted or top-dose-only effect, or another doubt; inactive = no such curve, though single readings can be large; an effect the other way counts as inactive or inconclusive. % is set by controls: 0 for no effect and ±100 for the full control effect; potency is the fitted concentration of half-maximal effect.

SMILES	AID inhibitor	UDG counterscr
COc1ccc(C(=O)Nc2ccc(NC(=O)c3cccs3)cc2)cc1OC	63µM*	-19%
Cc1csc(NC(=O)CCc2ncc(-c3ccc(F)cc3F)o2)n1	i	2%
COc1cccc(/C=C(\C#N)c2nc3ccccc3c(=O)[nH]2)c1OC	i	0%
COc1ccccc1Cc1nc2ccccc2nc1SCC(=O)N1CCCCC1	?	89µM*
N#CC1(NC(=O)CSc2c(Cl)cccc2Cl)CCCCC1	i	2%
CN(C)CCCNC(=O)C1CCCN(c2ncnc3nc[nH]c23)C1 (centres undefined)	i	3%
COc1ccc(NC(=O)CCS(=O)(=O)c2nc(-c3cccs3)cc(C(F)(F)F)n2)cc1	i	-7%
COc1ccccc1OCC(=O)N1CCC(c2nc3ccccc3o2)CC1	i	-3%[57.5 µM]
Cn1c(=O)c2c(-c3ccc(Br)cc3)n(CCc3ccccc3)cc2n(C)c1=O	40µM*	0%
CCC1CCCCN1S(=O)(=O)c1cc2c3c(c1)CC(=O)N3CCC2 (centres undefined)	i	89µM*
CCN(CC)C(=O)CSc1nc(-c2ccccc2F)nc2c1Cc1c(CO)cnc(C)c1O2	28µM*	5%
O=c1oc(-c2ccccc2)cc(-c2ccccc2)c1-c1ccccc1	i	14%
COc1cccc(N2CCN(C(=O)CCS(=O)(=O)c3ccc4c(c3)CC(=O)N4C)CC2)c1	i	?
COc1cccc(C(=O)N(Cc2ccc(C)o2)C2CCS(=O)(=O)C2)c1 (centres undefined)	i	6%
COc1ccc(Br)cc1/C=C(\C#N)c1nc2ccccc2[nH]1	i	-15%
Cc1nc(-c2ccncc2)[nH]c(=O)c1CC(=O)N(C)C(C)C(C)(C)C (centres undefined)	i	3%
CCCCN(CCCC)CC(O)Cn1cc(/C=C/C(=O)c2ccccc2)c2ccccc21 (centres undefined)	32µM*	-16%
Cc1ccc(CSC2=Nc3ccccc3C3=NC(CCC(=O)NCc4cccs4)C(=O)N23)c(C)c1 (centres undefined)	i	18%
c1ccc(CNCc2ccc(OCc3ccccc3)cc2)cc1	i	-9%
CCC(Sc1nc2c(sc3ccccc32)c(=O)n1CCc1ccccc1)C(=O)N(CC)CC (centres undefined)	i	9%
NCC(O)c1ccc(O)c(O)c1 (centres undefined)	i	-2%
CC1CCCCN1S(=O)(=O)c1cc2c3c(c1)CC(=O)N3CCC2 (centres undefined)	?	89µM*
O=S1(=O)CCN(Cc2ccccc2)c2c(F)nc(N3CCOCC3)c(F)c21	i	0%
CN1C(=O)Cc2cc(S(=O)(=O)CCC(=O)N3CCN(c4ccccc4F)CC3)ccc21	i	?
O=C(/C=C/c1ccco1)OC(C(=O)c1ccccc1)C(=O)c1ccccc1	i	-3%
SMILES	AID inhibitor	UDG counterscr
CCOc1ccccc1OCCCCn1c(-c2ccc(Cl)cc2)nc2ccccc2c1=O	32µM*	-20%
CCOc1ccc(C(C)NC(=O)c2ccc(NS(=O)(=O)c3ccc(F)cc3)cc2)cc1OCC (centres undefined)	i	-1%
CN(C(=O)c1ccc(I)cc1)C1CCCCC1	i	1%
COc1ccc(Cl)cc1NC(=O)N1CC(C)Oc2ccc(C)cc21 (centres undefined)	i	-1%
Cc1ccc(Cn2ccnc2SCC(=O)Nc2ccc3c(c2)OCO3)cc1	79µM*	?
COc1ccc(OC)c(CNC(=O)c2nn(C)c3c2CS(=O)(=O)c2ccccc2-3)c1	40µM*	-3%
Cc1cccc(-n2nnnc2C2(N3CCCC3)CCCC2)c1	i	0%
CCCN(CCC)CCNC(=O)c1cc2c(-c3ccc(Cl)cc3)nn(C)c2s1	?	-23%[57.5 µM]
COc1ccc(C2CC(=O)Nc3nc(N)sc32)cc1OCc1ccccc1Cl (centres undefined)	40µM*	-6%
Cc1cccc(NC(=S)NNC(=O)C(c2ccccc2)c2ccccc2)c1C	i	-10%
Cc1ccc(Cl)cc1N1CCN(C(=O)C2CCN(Cc3nc(-c4ccc(Cl)cc4)oc3C)CC2)CC1	?	89µM*
N#C/C(=C\c1ccnc2ccccc12)c1nc2ccccc2s1	?	79µM*
Cc1cc(C)n(-c2nc3ccccc3nc2N2CCN(S(=O)(=O)c3ccc4ccccc4c3)CC2)n1	i	89µM*
COc1cc(C(c2c(C)[nH][nH]c2=O)c2c(C)[nH][nH]c2=O)ccc1OC(=O)c1cccc(C)c1	22µM*	-10%
COc1ccc2c(c1)Cc1sc(NC(=O)c3cccc(Br)c3)nc1-2	50µM*	-19%
CSc1ccc(C2CC(C)=NN2c2nc(-c3ccccc3)cs2)cc1 (centres undefined)	i	-13%
Cc1ccc(C(=O)/C(C#N)=C/c2ccccc2OCc2ccc(Br)cc2)cc1	i	8%
CN1CCOC(CNCc2ccc3ccccc3c2)C1 (centres undefined)	i	4%
COc1ccc(-c2nc3ccccc3n2Cc2ccc(C(C)C)cc2)cc1	?	-4%
CC1=C(C(=O)N(CC(=O)NCc2ccc(C)cc2)c2ccc(Cl)cc2)SCCO1	i	0%
CCOc1ccc(-n2c(C)nc3cc(C(=O)NCCC4=CCCCC4)ccc32)cc1	i	0%
COc1cc(NS(=O)(=O)c2cccc(Cl)c2C)cc2sc(NC(C)=O)nc12	i	-1%
Cc1oc(-c2ccc(Cl)cc2)nc1CN1CCCC(C(=O)NCc2ccccc2)C1 (centres undefined)	i	89µM*
CCCCCCCOc1ccc(-c2ccc(C3CCC(CC)CC3)cn2)cc1F (centres undefined)	i	7%
CCc1ccc(CNC(=O)C(CC)n2nc(C)c3c(C)n(-c4ccccc4)nc3c2=O)cc1 (centres undefined)	71µM*	-20%
SMILES	AID inhibitor	UDG counterscr
COc1ccccc1NC(=O)CSC1=Nc2ccccc2C2=NC(CC(=O)NCCc3ccccc3)C(=O)N12 (centres undefined)	i	-9%
CN(CC(=O)Nc1ccc(F)cc1)C(=O)COC(=O)Cc1n[nH]c(=O)c2ccccc12	i	5%
CCN(CC)S(=O)(=O)NCc1ccnc(N2CCN(c3ccc(F)cc3)CC2)c1	i	4%
CCCN(Cc1ccc(C)cc1)C(=O)CSc1nnc(COc2ccccc2Cl)n1C	i	-12%
Cc1ccc2cc(-c3ccccc3)[nH]c2c1	i	-8%
CCN(CC)CCCNC(=O)c1oc2c(c1C)-c1nn(Cc3ccc(Cl)cc3)cc1CC2	i	-12%[57.5 µM]
COc1ccc(C2=NC(c3ccncc3)=Nc3ccc(OC)cc3N2)cc1	i	-26%
CCOc1ccc(Nc2nnc(-n3nc(C)cc3C)c3ccccc23)cc1	i	79µM*
O=C(C1=C(O)C(=O)N(c2nc3ccc(Cl)cc3s2)C1c1ccco1)c1ccco1 (centres undefined)	50µM*	-5%
CCc1ccc(NC(=O)c2oc3c(c2C)-c2[nH]ncc2CC3)cc1	?	-17%[57.5 µM]
Oc1ccc(N=Cc2ccccc2OCc2ccccc2)cc1	14µM*	?
CCN(CC)c1ccc(C(=O)NCc2ccc3c(c2)CCN3C(=O)c2ccccc2)cc1	i	19%
CNc1ccc2c(cc1=O)[C@@H](NC)CCc1cc(OC)c(OC)c(OC)c1-2	i	8%
COc1ccc(OC)c(/C=C(\C#N)c2nc3ccccc3c(=O)[nH]2)c1	79µM*	48%
COc1ccc(NC(=O)N2c3ccccc3Sc3ccccc32)cc1OC	i	?
Clc1cccc(CSc2cccc3cccnc23)c1	25µM*	-3%

Screens: PubChem BioAssay, National Center for Advancing Translational Sciences (NCATS)
